Reference: PubChem BioAssay (NCI)
About 83,000 compounds went through this panel and 20% of them were active in at least one assay; those are over-represented in the sample as a whole.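 Activity criterion: percent growth below 10, measured after cells in 96-well plates were exposed to a single compound concentration for 48 hours.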 Unmarked numbers belong to inactive results. The source made the active and inactive calls.

Tests used:
Assay in all cases: NCI-60 one-dose screen, 48 h (100 = growth as untreated, 0 = no growth, -100 = all killed)
Conditions in all cases: 10 µM unless noted
RPMI-8226 leukemia = test system: RPMI-8226 leukemia
OVCAR-8 ovarian = test system: OVCAR-8 ovarian
OVCAR-5 ovarian = test system: OVCAR-5 ovarian
OVCAR-4 ovarian = test system: OVCAR-4 ovarian
SK-OV-3 ovarian = test system: SK-OV-3 ovarian
IGROV1 ovarian = test system: IGROV1 ovarian
OVCAR-3 ovarian = test system: OVCAR-3 ovarian
HS 578T breast = test system: HS 578T breast
NCI/ADR-RES ovarian = test system: NCI/ADR-RES ovarian
T-47D breast = test system: T-47D breast
BT-549 breast = test system: BT-549 breast
MDA-MB-435 melanoma = test system: MDA-MB-435 melanoma
SW-620 colon = test system: SW-620 colon
MCF7 breast = test system: MCF7 breast
HCT-116 colon = test system: HCT-116 colon
HCC-2998 colon = test system: HCC-2998 colon
KM12 colon = test system: KM12 colon

SMILES	growth (RPMI-8226 leukemia)	growth (OVCAR-8 ovarian)	growth (OVCAR-5 ovarian) [%]	growth (OVCAR-4 ovarian)	growth (SK-OV-3 ovarian) [%]	growth (IGROV1 ovarian)	growth (OVCAR-3 ovarian)	growth (HS 578T breast)	growth (NCI/ADR-RES ovarian)	growth (T-47D breast)	growth (BT-549 breast)	growth (MDA-MB-435 melanoma)	growth (SW-620 colon)	growth (MCF7 breast)	growth (HCT-116 colon)	growth (HCC-2998 colon)	growth (KM12 colon)
Oc1c(CCl)cc(Cl)cc1Cc1cc(Cl)cc(Cc2cc(Cl)cc(CCl)c2O)c1O	4.65% (active)	16.7%	79.8	48%	36	37.8%	19.2%	26.1%	14%	22.1%	23.9%	44.1%	25.5%	8.55% (active)	3.12% (active)	19.5%	23.2%
CCCCCCC/C=C/[C@H]1O[C@]23C(=O)C[C@@]4(C[C@@H](OC5OC(CO)C(O)C(O)C5O)C[C@@H]4[C@H]2C=C1C)OC3=O (stereo partly specified)	-1.42% (active)	14.5%	27.7	29.6%	71.9	15.9%	9.92% (active)	61.7%	-5.53% (active)	25.2%	-0.665% (active)	3.95% (active)	9.92% (active)	14.4%	1.7% (active)	31.3%	28.6%
O=c1c2ccccc2oc2ccc(OCCCCCCN3CCCCCC3)cc12	13.3%	50.3%	58.9	46.6%	72.4	46.2%	59.8%	81.9%	54.2%	21.5%	60.5%	44.6%	23.5%	28.9%	25.6%	62.9%	29%
COc1cc(NCC(=O)Nc2cc(Nc3cccc(C(F)(F)F)c3)ncn2)c(Cl)c(OC)c1Cl	83.5%	94.1%	98.2	99.2%	93.6	95.3%	95.5%	82.2%	96.3%	81.2%	88.9%	102%	104%	85.8%	87.4%	103%	92.3%
Fc1ccc(N/N=C/c2ccc(-n3cccn3)cc2)cc1	97.7%	101%	112	95.6%	84.6	78.3%	93.6%	108%	87.6%	86.1%	92.2%	95.2%	79.6%	77%	91.9%	97.5%	80.1%
COc1cc(NC(=O)Nc2cnc(Nc3ccc(N4CCOCC4)cc3)nc2Oc2ccc(C(F)(F)F)cc2)cc(OC)c1	92.5%	100%	116	111%	104	104%	110%	99.4%	104%	98.4%	111%	107%	107%	101%	104%	104%	103%
COC(=O)/C=C/c1cc(OC(C)=O)c2c(c1)C(C(=O)OC)C(c1ccc(OC(C)=O)c(OC(C)=O)c1)O2 (stereo unspecified)	11.1%	-12.5% (active)	50.5	49.5%	18.8	20.1%	3.01% (active)	41.1%	6.1% (active)	49.3%	-4.09% (active)	-26.1% (active)	20.5%	10%	9.77% (active)	25.5%	16.5%
Cc1nc2sc(C(=O)Nc3cccc4ccccc34)c(N)c2cc1C(C)O (stereo unspecified)	18%	16.2%	40.7	55.5%	32.1	31.7%	3.11% (active)	32.3%	-1.67% (active)	49.4%	26.2%	-33.7% (active)	30.5%	17.8%	8.51% (active)	15.7%	18.2%
COc1cc2c(cc1OC)C(Sc1ccc(Cl)cc1)c1c(nc(N)c(C#N)c1N)O2 (stereo unspecified)	-24.2% (active)	1.28% (active)	10.8	-14.8% (active)	56.1	-25.5% (active)	-69.6% (active)	30.8%	1.5% (active)	-3.7% (active)	1.72% (active)	-43.8% (active)	-63.1% (active)	-52.2% (active)	-70.6% (active)	-48.1% (active)	-27.8% (active)
CC(C)(C)c1ccc2oc(=O)n(SC(Cl)(Cl)Cl)c2c1	102%	111%	105	106%	102	111%	106%	119%	100%	93.4%	98.2%	107%	76.5%	86.4%	103%	96.5%	95.2%
CCOC(=O)C1CCN(S(=O)(=O)/N=C2/NC(=O)NC2=C(Cl)Cl)CC1	6.17% (active)	21.4%	64	80%	70.9	-54.4% (active)	-81.2% (active)	24.1%	68.6%	55%	-9.2% (active)	-7.61% (active)	-63.9% (active)	16.4%	9.4% (active)	-10.1% (active)	12.8%
Nc1c(C(=O)Nc2ccccn2)sc2nc3c(cc12)CCCCC3	11.4%	19.1%	39.6	53.5%	36.2	44.9%	-3.52% (active)	30.5%	9.19% (active)	36.4%	52.6%	-25.2% (active)	30%	20.1%	17.1%	30.7%	18.8%
COc1ccccc1N1CCN(CCCOc2ccc(C(=O)/C=C3/C(=O)Nc4ccccc43)cc2)CC1	34.9%	65.9%	32.4	45.2%	79.7	67.7%	66.1%	26.7%	73%	33.3%	68.1%	73%	70.6%	49.7%	34.4%	60.2%	59.4%
C/C(=N\NC(=O)c1ccncc1)c1ccc(N)cc1	97.5%	101%	107	94.4%	101	97.4%	105%	96.8%	111%	83.8%	93.2%	102%	101%	95.9%	99.6%	106%	106%
COc1ccc(/C(=N\O)c2cc(C)c(OC)c(C)c2)cc1O	12.7%	15.3%	46.7	67%	51.2	30.3%	10.1%	33.5%	28.6%	84.9%	19.3%	-23.8% (active)	31%	19.1%	6.63% (active)	26.2%	14.8%
Nc1cc(N)nc(SCC(=O)O)n1	102%	100%	107	106%	105	106%	111%	99.6%	104%	105%	109%	109%	104%	105%	99.1%	101%	104%
COc1cc(C(=O)Nc2cc(O)c(C/C=C(\C)CCC=C(C)C)c(O)c2)cc2c1O[C@]1(C)CC[C@@H](O)C(C)(C)[C@H]1C2	-23.6% (active)	29.9%	48.5	32.8%	17.9	33.7%	5.54% (active)	-1.79% (active)	57.7%	9.68% (active)	18.4%	17.1%	4.02% (active)	10.2%	13.2%	23.2%	13.3%
CC(=O)c1c(OCC#N)ccc2c(C)cc(=O)oc12	80%	124%	114	107%	110	116%	120%	106%	118%	97.9%	118%	107%	96.8%	99.2%	101%	109%	107%
